Screening results deposited in PubChem by National Center for Advancing Translational Sciences (NCATS).
GLP1R cytotox = cytotoxicity in counter-screen for GLP-1R inverse agonists. HEK293 cAMP-luciferase reporter cells, luminescence, 24 h. Potency, µM (series often up to 38.3 µM), for the others: at the highest dose activity change, negative = inhibition, actives largely listed as inhibitors. 0.13% of 410,000 active. AID 624418;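 note: loss of luciferase light is scored as toxicity; potency is the fitted concentration of half-maximal effect; % is set by controls: 0 for no effect and ±100 for the full control effect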
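Step one: seed cells (200 cells/uL, DMEM with 10% Nu serum, 1% pen-strep). Step two: 12-hour incubation at 37 deg C. Step three: pin 23 nL compound, incubate 24 hr. Step four: add luciferase reagent, read luminescence 12 min later.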
DRD3 agonist = activates the human D3 dopamine receptor; max activation, %; 0.58% of 410,000 active; D3R DiscoveRx beta-arrestin cells, luminescence, 90 min; AID 652048; P35462; in the data active = max activation above about 30%; note: 0% is about no effect
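Agonist mode: compounds and dopamine controls were applied to plated cells for 90 min at 37 degrees C after an overnight attachment at 1500 cells/well. Luminescent read-out followed 30 - 60 minutes at room temperature with DiscoveRx detection reagent.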
D3 antag = antagonists of human D3 dopamine receptor; 2.5% of 360,000 active; max response, negative = inhibition, %; P35462; D3R cells, DiscoveRx beta-arrestin luminescence, antagonist mode; hits give low values; AID 652054; in the data active = max response below about -50%; inconclusive = no clear call, values can overlap the other calls; note: % is set by controls: 0 for no effect and ±100 for the full control effect
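Cells expressing the human receptor were seeded at 1500 cells/well, incubated overnight at 37 degrees C in 5% CO2, then exposed to library compounds with dopamine controls for 90 minutes at 37 degrees C before luminescent detection.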
ClpP mod = qHTS Assay for Activators of ClpP | purified B. subtilis ClpP, FRET peptide cleavage, 20 min | Potency, µM (top dose mostly 57.5 µM), without a hit: top-dose activity change, negative = active | ATP-dependent Clp protease proteolytic subunit (Bacillus subtilis (strain 168)), P80244 | 1.9% of 340,000 active; active = well fitted falling curve with a large enough effect; inconclusive = small, poorly fitted or top-dose-only effect; inactive = no such curve, though single readings can be large or run the other way; note: potency is the fitted concentration of half-maximal effect; the source files actives as falling curves though it sought activators and does not explain the sign; nearly all actives have a fitted effect of over 65% in size
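FRET quenching reversal measured ClpP activation: 10 microg/mL B. subtilis ClpP at pH 8 with the FRET-FV decapeptide, read at 430 nm after 320 nm excitation. The 20-min minus 0-min signal was scaled between DMSO/no-enzyme wells and ADEP (5.8 microM final).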
GLP1R inv ag = inverse agonists of human GLP-1 receptor; HEK293 GLP-1R CRE-luciferase, luminescence, 24 h; GLP-1R form is constitutively active; Potency, µM (highest dose often 38.3 µM), inactives show at the top dose activity change, negative = inhibition, most hits filed as inhibitors; 1.6% of 410,000 active; P43220; note: potency is the fitted concentration of half-maximal effect; % is set by controls: 0 for no effect and ±100 for the full control effect; nearly all actives have a fitted effect of over 55% in size
Target sequence (P43220 whole entry, looked up): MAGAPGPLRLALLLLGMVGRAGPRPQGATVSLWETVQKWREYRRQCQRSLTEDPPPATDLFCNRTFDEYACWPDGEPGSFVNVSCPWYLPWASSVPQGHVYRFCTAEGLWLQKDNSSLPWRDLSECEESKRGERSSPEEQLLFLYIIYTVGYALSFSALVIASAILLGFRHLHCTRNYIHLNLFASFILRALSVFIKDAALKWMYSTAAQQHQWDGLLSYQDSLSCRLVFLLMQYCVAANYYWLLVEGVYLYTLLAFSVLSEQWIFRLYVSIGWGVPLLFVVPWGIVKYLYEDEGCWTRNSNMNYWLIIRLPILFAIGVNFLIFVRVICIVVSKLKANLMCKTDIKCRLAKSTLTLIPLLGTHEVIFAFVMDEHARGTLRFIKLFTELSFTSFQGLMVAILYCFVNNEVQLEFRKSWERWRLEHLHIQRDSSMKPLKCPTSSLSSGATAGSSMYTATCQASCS
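HEK293 cells stably co-expressing constitutively active GLP-1R and a cAMP-responsive luciferase reporter were seeded in DMEM with 10% Nu serum, given compounds after 12 h, and incubated 24 h at 37 deg C. Luminescence was then read.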
GLP1R ag = activates the human GLP-1 receptor; HEK293 GLP-1R CRE-luciferase, luminescence, 4-6 h; cells express a hypersensitive GLP-1R form; Potency, µM (titrated, usually from 45.6 µM), inactives show at the top dose activation, usual class: activators; 0.007% of 380,000 active; AID 624172; note: potency is the fitted concentration of half-maximal effect; % of control where 0% means no effect
The depositor's hits bear a star; ? = inconclusive; · = no result given. Rows were chosen to be rich in hits. Some 5.7% of all compounds tested hit in one or more screens of this group. Unless noted, calls come from the whole dose curve; as a rule, active = well fitted curve in the direction sought with a large enough effect; inconclusive = small, poorly fitted or top-dose-only effect, or another doubt; inactive = no such curve, though single readings can be large; an effect the other way counts as inactive or inconclusive.

SMILES	GLP1R cytotox	DRD3 agonist	D3 antag	ClpP mod	GLP1R inv ag	GLP1R ag
COc1cc2nc(Nc3ccc(F)cc3)nc(N)c2cc1OC	-13%	1	2	-16%	?	-3%
O=C(NC(c1ccc(F)cc1)c1ccc2ccccc2n1)C1CCN(Cc2cccc(C(F)(F)F)c2)CC1 (stereo not drawn)	-19%	-14	-81*	-5%	?	-6%
O=c1[nH]c(CN2CCN(C/C=C/c3ccccc3)CC2)nc2ccccc12	-5%	-46	-77*	-8%	0%	5%
COc1ccccc1N1CCN(S(=O)(=O)c2c(C)nc3sc(C)c(C)n3c2=O)CC1	-5%	6	·	-23%	1%	·
CC(C)(C)c1cc(CCC(=O)NNC(=S)NC(=O)c2ccccc2)cc(C(C)(C)C)c1O	-27%	-20	-79*	0%	?	-5%
O=C(/C=C/NNC(=O)c1ccc(Cl)cc1)c1ccccc1	?	-5	-12	0%	?	-10%
CCOC(=O)c1c(C)[nH]c(C(=O)OCC(=O)Nc2ccc(Cl)cn2)c1C	0%	-3	0	?	-2%	-33%
CN1CCN(C(=O)c2ccc(-c3ccccc3)cc2)CC1	5%	-7	-29	32µM*	3%	-1%
CCC(O)c1cnc(OCc2ccccc2)nc1OCc1ccccc1 (stereo not drawn)	8%	-3	-17	0%	10µM*	11%
Clc1ccccc1-c1nnc2sc(-c3ccc4c(c3)OCO4)nn12	-1%	-1	23	32µM*	0%	?
Cc1ccc(NC(=O)c2c(NC(=O)c3ccco3)sc3c2CCC(C(C)(C)C)C3)c(C)c1 (stereo not drawn)	-13%	-16	·	-8%	-4%	·
Clc1ccc(OCCOCCN2CCCCC2)c(Br)c1	1%	-2	46	-4%	-3%	2%
O=C(O)C1CCCCC1C(=O)Nc1ccccc1F (stereo not drawn)	0%	-8	-51*	-1%	10%	1%
COc1ccc(CCNC(=O)C2CCN(C(=O)c3ccc(Cl)cc3)CC2)cc1	-6%	-1	3	·	?	-6%
Cc1ccc(C)c(NC(=O)CCN2CCN(C)CC2)c1	-2%	0	-1	-1%	-6%	-5%
O=C(COC(=O)C1(c2ccccc2F)CCCC1)NC1CCS(=O)(=O)C1 (stereo not drawn)	1%	-5	-62*	28µM*	5%	1%
O=C(O)c1cc(O)c2c(c1)[C@@H]([C@H]1c3cc(C(=O)O)cc(O)c3C(=O)c3c(O[C@@H]4O[C@H](CO)[C@@H](O)[C@H](O)[C@H]4O)cccc31)c1cccc(OC3O[C@H](CO)[C@@H](O)[C@H](O)[C@H]3O)c1C2=O (stereo partly drawn)	?	0	-56*	-2%	-15%	-12%
O=C(CN1C(=O)c2cccc3cccc(c23)C1=O)N1CCN(Cc2ccc3c(c2)OCO3)CC1	-6%	6	6	25µM*	0%	0%
Clc1ccccc1-c1ccc2nccn2c1	2%	-3	-15	-24%	17%	16%
COc1ccc(NC(=O)c2[nH]ncc2[N+](=O)[O-])cc1	4%	-2	-6	-2%	1%	11%
Cc1ccc(C(=O)N2CCN(c3ccc(NC(=S)NC(=O)c4cccs4)cc3)CC2)cc1	-8%	1	-5	·	8.9µM*	7%
O=C1/C(=C/c2ccc(S(=O)(=O)O)cc2S(=O)(=O)O)CCc2ccccc21	-12%	2	2	2%	20%	11%
CC(=O)c1cccc(Nc2nc(-c3cccc(C)c3)nc3ccccc23)c1	-3%	-30	·	-20%	?	·
Cc1cccc(N2CCN(C(=O)C3CCN(S(=O)(=O)c4ccc5c(c4)oc(=O)n5C)CC3)CC2)c1C	-5%	-5	·	-4%	?	0%
c1ccc(CN2CCc3[nH]c4ccccc4c3C2)cc1	-14%	-11	-97*	-11%	?	0%
SMILES	GLP1R cytotox	DRD3 agonist	D3 antag	ClpP mod	GLP1R inv ag	GLP1R ag
Cc1ccc(CNC(=O)c2ccc(CN3CC(=O)N4CCCCC4C3=O)cc2)cc1 (stereo not drawn)	-3%	8	·	-2%	0%	·
C[C@H]1CCCCO[C@H](CN(C)CC2CCCCC2)[C@@H](C)CN([C@@H](C)CO)C(=O)c2cc(NS(=O)(=O)c3ccccc3)ccc2O1	-30%	3	26	-3%	?	27%
CCOC(=O)c1[nH]c(C)c(CCC(=O)N2CCN(c3ccc(OC)cc3)CC2)c1C	5%	-12	·	1%	5%	·
CC(C)CN1CC(=O)N2C(c3ccccc3)c3[nH]c4ccccc4c3C[C@H]2C1=O (stereo partly drawn)	-11%	16	35	1%	10µM*	3%
CC1(C)C([N+](=O)[O-])C(c2ccccc2O)NC(c2ccccc2O)C1[N+](=O)[O-] (stereo not drawn)	21%	-14	-10	·	10µM*	6%
COc1cc(C(=O)OCC(=O)NC(=O)NCc2ccccc2)ccc1OC(F)F	0%	-5	-9	-4%	13%	1%
CCc1ccc(S(=O)(=O)c2n[nH]n3c2nc(=O)c2ccccc23)cc1	-4%	-3	-4	32µM*	-17%	-1%
COc1ccc(C2=NS(=O)(=O)N(C)C(C(=O)Nc3ccc(OC(F)(F)F)cc3)=C2)cc1	-20%	-11	·	-4%	?	·
